# Measured values: ChEMBL document CHEMBL3433997, “St. Jude Leishmania screening dataset” (2016)
# Key:
# Format in all cases: functional
# [1] = target: Solute carrier family 2, facilitated glucose transporter member 1 (Homo sapiens) (UniProt P11166); experiment: ST_JUDE_LEISH: Cytotoxicity at 2uM final concentration against transgenic Leishmania Mexicana promastigotes LmGLUT1 that are glucose transport deficient and complemented with the human glucose transporter GLUT1. Activity is measured by DNA content using SYBR green in vitro
# [2] = target: Hexose transporter 1 (Plasmodium falciparum) (UniProt O97467); experiment: ST_JUDE_LEISH: Cytotoxicity at 2uM final concentration against transgenic Leishmania Mexicana promastigotes LmPfHT that are glucose transport deficient and complemented with the Plasmodium falciparum hexose transporter. Activity is measured by DNA content using SYBR green in vitro
# [3] = target: Glucose transporter (Leishmania mexicana) (UniProt O61059); experiment: ST_JUDE_LEISH: Cytotoxicity at 2uM final concentration against transgenic Leishmania Mexicana promastigotes LmGT2 that are glucose transport deficient and complemented with the L. Mexicana glucose transporter 2. Activity is measured by DNA content using SYBR green in vitro
# Chain of Solute carrier family 2, facilitated glucose transporter member 1 (Homo sapiens) (P11166 whole entry): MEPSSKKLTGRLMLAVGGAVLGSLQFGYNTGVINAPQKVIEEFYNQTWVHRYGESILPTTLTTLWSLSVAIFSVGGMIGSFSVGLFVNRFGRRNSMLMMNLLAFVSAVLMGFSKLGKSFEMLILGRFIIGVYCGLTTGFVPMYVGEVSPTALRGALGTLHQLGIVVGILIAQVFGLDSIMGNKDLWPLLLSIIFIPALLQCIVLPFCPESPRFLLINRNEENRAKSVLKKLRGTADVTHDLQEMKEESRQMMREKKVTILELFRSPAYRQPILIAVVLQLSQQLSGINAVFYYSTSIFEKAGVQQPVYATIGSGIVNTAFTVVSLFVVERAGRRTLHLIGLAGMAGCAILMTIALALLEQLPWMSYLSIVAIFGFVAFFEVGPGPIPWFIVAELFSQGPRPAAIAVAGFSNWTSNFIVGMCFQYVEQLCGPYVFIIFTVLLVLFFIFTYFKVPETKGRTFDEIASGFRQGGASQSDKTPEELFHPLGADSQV
SMILES,inhibition [1] [%],inhibition [2] [%],inhibition [3] [%]
CN1CCN(c2ccc(Nc3ncc(Cl)c(Nc4cccnc4C(N)=O)n3)cc2)CC1,84.2,87.3,66.8
CN(C)CCCc1cc(NC(=O)Nc2cccc(Cl)c2Cl)ccc1I,1.65,5.95,3.83
CCc1ccc(Cc2cnc3nc(N)nc(N)c3c2C)cc1CC,-1.77,0.71,0.12
CCc1c(C(=O)NC2CCC(N3CCC(c4ccccc4C)CC3)CC2)[nH]c2ccc(OC)cc12 (stereo not given),0.2,-0.58,-0.08
CS(=O)(=O)NCCCNCc1cccc(-c2ccc(-c3nc4cc(C(F)(F)F)ccc4[nH]3)cc2)c1,7.6,3.88,0.95
O=C(Nc1ccc(-c2nc3cc4ccccc4cc3[nH]2)cc1)c1cccc(Br)c1,3.09,1.07,5.72
N=C(N)Nc1ccc(Cc2ccc(NC(=N)N)cc2)cc1,-0.68,-0.57,0.58
COc1cc2nc(N3CCC(CNC(=O)c4ccc(-c5ccc(-c6noc(C)n6)cc5)cc4)CC3)nc(N)c2cc1OC,64.1,45.5,41.6
Clc1cccc(C=NN=c2cc[nH]c3ccccc23)c1,1.39,2.56,2.9
N#Cc1ccc(C2CCN(CC[C@H](N)Cc3ccc(Cl)s3)CC2)cc1,22.8,10.7,15.8
Cc1ccc(O)c(-c2cc(C(=O)Nc3ccc(S(=O)(=O)N4CCCCC4)cc3)[nH]n2)c1,3.32,1.22,1.19
COc1ccc2c(OC)c(CNCCCCCCNCc3ccc4cc(OC)ccc4c3OC)ccc2c1,106,107,107
CC1CCN(Cc2cccc(C(=O)NCc3ccc(F)c(-c4cccc(CN5CCN[C@@H](C)C5)c4)c3)c2)CC1,1.17,0.82,1.82
CCCCCCn1c2c(c(=N)c3c1CCC3)CCCC2,78.2,77.5,66.2
O=S(=O)(Nc1ccc(CCN2CCC(N3CCCCC3)CC2)cc1)c1cccc2cccnc12,3.76,3.39,1.88
O=C(Nc1ccccc1)Nc1cccc(-c2cc(CNCCc3ccccc3)sc2-c2ccncc2)c1,-0.01,-0.54,4.67
O=C(Nc1ccc(CN2CCOCC2)cc1)c1ccc(-c2cc(Cl)ccc2Cl)o1,11,8.63,7.99
CN1CCC(N(Cc2ccc(-c3ccc(C(F)(F)F)cc3)nc2)C(=O)Cn2c(CCc3cccc(F)c3F)cc(=O)c3ccccc32)CC1,6.73,6.06,7.68

SMILES,inhibition [1] [%],inhibition [2] [%],inhibition [3] [%]
CCC(CC)CN1C(=O)C(C)(c2ccccc2)N=C1N (stereo not given),-1.13,-0.03,-1.23
O=C(O[C@H]1CN[C@H](C#Cc2cc3ncnc(Nc4ccc5c(ccn5S(=O)(=O)c5cccs5)c4)c3s2)C1)N1CCOCC1,9.76,13.6,10.6
Cc1ccc2nc(-c3ccc(C(=O)NCc4ccc(Cl)c(Cl)c4)cc3)[nH]c2c1C,2.57,0.03,0.59
CCN(CC)CCN(CCCc1ccc(-c2ccc(C(F)(F)F)cc2)cc1)C(=O)Cn1c(CCc2cccc(F)c2F)nc(=O)c2ccccc21,2.87,2.91,2.33
CC[C@H](C)CNC(=O)c1ccnc(-c2cccc(CN(C)C3CCN(C)CC3)c2)c1,1.42,2.4,2.59
COc1ccc2nccc([C@@H](O)CN3CCC(NCc4cc5oc(=O)[nH]c5cc4Cl)CC3)c2c1,-1.1,-1.56,-0.82
O=C(Nc1cccc(CN2CCCN(Cc3ccc4c(c3)OCO4)CC2)c1)c1ccc2ccccc2c1,1.49,1.31,-7.63
CCc1nc(N)nc(N)c1-c1ccc2c(c1)CCCC2,2.54,3.35,2
Cc1cc(N/N=C/c2ccccc2[N+](=O)[O-])c2cc(C(F)(F)F)ccc2n1,-3.14,0.97,1.45
Oc1ccc(Cc2ccccc2)cc1CNC1CCCCC1,1.43,1.57,1.87
COc1cccc(C(=O)Nc2ccc(Oc3ccc(Cl)cc3)cc2)c1,-1.17,-0.22,-1.01
Nc1cccc(CNCc2ccc(-c3ccc(-c4nc5cc(F)ccc5[nH]4)s3)cc2)c1,-2.38,0.25,-1.11
COc1cccc(C2CCN(CCCCNC(=O)c3ccc(NC(=O)c4ccc(Cl)cc4)cc3)CC2)c1,2.77,2.82,3.37
CO/C(=C\C=C\c1cc2cc(Cl)c(Cl)cc2[nH]1)C(=O)NCCCN1CCCC[C@@H]1C,3.54,2.51,-0.72
CCCCNCc1ccc(-c2nc(CN(Cc3ccc(Cl)c(Cl)c3)C(=O)CN(C)C)cs2)cc1,50.3,52.9,8.23
CC(=O)Nc1ccc(C(=O)NC2CCN(c3ccnc4cc(Cl)ccc34)CC2)cc1,0.22,1.09,1.09
Fc1ccc2[nH]c(-c3ccc(-c4cccc(CN5CCC(CCN6CCCCC6)CC5)c4)cc3)nc2c1,2.93,1.77,0.37
